Assay outcomes (PubChem)
RORgamma inh = ROR gamma (mouse) transcription inhibition. Drosophila S2 Gal4-RORgamma UAS-luciferase reporter, 20 h. Potency, µM (titrated, usually from 53.6 µM), usual class: inhibitors. 5.4% of 310,000 active. AID 2551; note: nearly all actives have a fitted effect of over 60% in size
Target sequence (P51450 whole entry, looked up, the tested form may be a part): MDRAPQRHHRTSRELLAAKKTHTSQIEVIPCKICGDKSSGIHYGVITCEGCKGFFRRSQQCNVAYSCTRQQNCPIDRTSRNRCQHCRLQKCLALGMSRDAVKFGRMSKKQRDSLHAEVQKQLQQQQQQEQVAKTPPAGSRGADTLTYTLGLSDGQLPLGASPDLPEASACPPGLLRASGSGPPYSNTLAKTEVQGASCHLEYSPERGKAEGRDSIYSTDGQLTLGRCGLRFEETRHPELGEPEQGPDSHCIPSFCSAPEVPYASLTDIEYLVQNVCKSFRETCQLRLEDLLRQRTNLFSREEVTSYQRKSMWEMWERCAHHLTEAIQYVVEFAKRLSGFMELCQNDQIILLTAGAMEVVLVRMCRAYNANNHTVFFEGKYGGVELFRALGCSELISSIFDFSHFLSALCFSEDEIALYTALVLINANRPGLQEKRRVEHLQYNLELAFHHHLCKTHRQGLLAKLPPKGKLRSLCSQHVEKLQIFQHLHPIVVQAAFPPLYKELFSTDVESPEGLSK
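In this cell-based reporter format, copper sulfate (700 uM final) drives Gal4–ROR gamma fusion expression from a metallothionein promoter in Drosophila Schneider cells; compounds preincubated 1 hr, reporter read after 20 hr at ambient temperature.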
Six1-Eya2 inh = Six1/Eya2 interaction inhibition; Q15475+O00167; AID 651725; AlphaScreen GST-Six1/His-Eya2 binding, biochemical; stronger effect = lower value; 0.56% of 360,000 active; activity change, % (test concentration not listed); in the data active = activity change below about -65%; inconclusive = mostly about -30% to -63%
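Homogeneous AlphaScreen proximity assay pairing GST-Six1 with His-tagged Eya2 (added as 5X mix: 250 nM and 500 nM) in 50 mM Tris pH 8.0, 300 mM NaCl, 1 mM TCEP. Glutathione donor and nickel acceptor beads; 1 h, 37 °C, dark.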
VP16 counter = Gal4-VP16 reporter inhibition counter-screen; Drosophila S2 Gal4-VP16 UAS-luciferase, luminescence, 20 h; Potency, µM (top dose mostly 53.6 µM), actives largely listed as inhibitors; 3.5% of 310,000 active;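 note: Gal4-VP16 expression switched on by copper sulfate through the metallothionein promoter; nearly all actives have a fitted effect of over 50% in size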
CtBP-E1A inh = blocks the CtBP interaction with E1A; 0.49% of 340,000 active; activity change, % (test concentration not listed); AlphaScreen GST-E1A/His-CtBP binding, 1536-well; stronger effect = lower value; in the data active = activity change below about -65%; inconclusive = mostly about -30% to -63%
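GST-E1A and His-tagged CtBP (125 nM each as 5X stock) were preincubated with pin-transferred compound for 2 h at 37 °C in the dark, then glutathione donor and nickel acceptor beads were added for 1 h before AlphaScreen reading.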
PKM2 activator = activators of human pyruvate kinase M2; P14618; purified PKM2, Kinase-Glo ATP luminescence, activation; response scale: 0% is enzyme alone, no compound; 0.34% of 260,000 active; Potency, µM (titrated, usually from 57.5 µM), hits mostly activators; note: nearly all actives have a fitted effect of over 55% in size
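Purified hPK-M2 (>95%) run at intermediate activity with 0.1 mM ADP and 0.5 mM PEP in 50 mM imidazole pH 7.2, KCl, MgCl2; 1 h room temperature. ATP formed read by Kinase-Glo luminescence; normalized to uninhibited and no-enzyme controls.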
Hits are given with their value; - = inactive; ? = inconclusive; . = no result shown; [ ] = another dose, or the depositor's remark. Only some compounds are listed: those with a hit (about 5.6% of all), similar ones and a draw of the others. Unless noted, calls come from the whole dose curve; as a rule, active = well fitted curve in the direction sought with a large enough effect; inconclusive = small, poorly fitted or top-dose-only effect, or another doubt; inactive = no such curve, though single readings can be large; an effect the other way counts as inactive or inconclusive.

SMILES | RORgamma inh | Six1-Eya2 inh | VP16 counter | CtBP-E1A inh | PKM2 activator
Cc1c(C(=O)N/N=C/c2ccccc2)[nH]c2ccc(Cl)cc12 | 17.8µM | - | ? | . | -
COc1ccc(Br)cc1C(=O)NCc1cccnc1 | - | - | - | - | -
COc1ccc(NS(=O)(=O)c2cccc(NC(=O)C3=NN(c4ccccc4)C(=O)CC3)c2)cc1 | ? | - | 11.2µM | . | .
Cc1ccc(NC(=S)NCc2ccc3c(c2)OCO3)cc1 | 13µM | - | 16µM | - | -
CCOC(=O)C1=CC[C@@H](c2cc(OC)c(OC)c(OC)c2)N(S(=O)(=O)c2ccc(C)cc2)[C@H]1C(=O)OCC | . | - | . | - | .
C/C(=N\NC(=O)c1ccccc1)c1cc2cc([N+](=O)[O-])ccc2oc1=O | 7.94µM | ? | 5.01µM | - | -
CC1(C)CC2(CC(c3ccccc3)Oc3cc(O)ccc32)NC(=O)N1 (stereo not drawn) | - | . | - | . | -
O=C(NC(=S)Nc1ccc(N2CCOCC2)cc1)c1ccccc1 | 8.91µM | - | ? | - | -
Cc1ccc(/C=C2/SC(=S)N(CCCC(=O)Nc3ccc(O)cc3)C2=O)cc1 | 0.4µM | - | ? | - | -
CCOC(=O)c1ccc(NC(=S)N(CCN(C)C)C(C)c2ccncc2)cc1 (stereo not drawn) | - | - | - | . | .
Cc1oc2c(c1C(=O)N1CCC(C)CC1)C(=O)c1ccccc1C2=O | 7.9µM | - | ? | - | -
Cc1ccc(O)c(C=Nc2cc(C)ccc2O)c1 | ? | - | 20µM | - | -
CN(C)S(=O)(=O)c1cccc(C(=O)OCC(=O)NC2CCCc3ccccc32)c1 (stereo not drawn) | - | - | - | - | -
Cc1ccc(S(=O)(=O)/C=C\C#N)cc1 | 0.63µM | . | 0.56µM | . | .
Cc1ccc(NC(=S)NCCc2ccccc2)c(C)c1 | 2µM | - | 3.55µM | - | -
CCc1ccccc1NC(=O)CSc1nc2n[nH]c(C)c2c(=N)n1-c1ccc(OC)cc1 | ? | -74 | ? | -65 | -
O=C(c1cccs1)N1CCCC(c2nc3c(nnn3Cc3cccc(Cl)c3)c(=O)[nH]2)C1 (stereo not drawn) | ? | - | - | - | -
Cc1ccc(C)c(SCC(=O)NNC(=O)c2csc(N3CCOCC3)n2)c1 | 8.9µM | - | ? | - | -
CCCOc1ccc(C(=O)C(CN2CCOCC2)c2ccccc2)cc1 (stereo not drawn) | 12.6µM | - | ? | - | -
CCc1ccc(C(C)NC(=S)NCc2ccc(F)cc2)cc1 (stereo not drawn) | 2.24µM | - | 5.01µM | - | -
CC(=O)O[C@@H]1C[C@H]2C(C)(C)C(=O)C=C[C@]2(C)[C@H]2CC[C@@]3(C)[C@H](c4ccoc4)OC(=O)[C@H]4O[C@]43[C@@]21C | ? | - | - | - | -
BrC(=C\c1ccccc1)/C=N/n1cnnc1 | 7.08µM | - | ? | . | -
FC(F)Sc1ccc(NC(=S)NC(c2ccccc2)c2ccccc2)cc1 | 7.1µM | - | ? | . | -
CCOC(=O)Cn1ncn(-c2ccc(OC(F)(F)F)cc2)c1=O | - | - | - | - | -
COc1ccccc1NC(=O)N1CCC(NC(=O)C2CCCCC2)CC1 | - | - | - | - | -
SMILES | RORgamma inh | Six1-Eya2 inh | VP16 counter | CtBP-E1A inh | PKM2 activator
c1ccc2c(c1)CCN(c1nc3cc4c(cc3s1)OCO4)C2 | - | - | - | - | -
O=C(O)c1cc(-c2ccc3ccccc3c2)nc2ccc(F)cc12 | 22µM | - | - | - | .
CCOC(=O)CC[C@H](NC(=O)Cn1cnc(C(=O)Nc2ccc(C)c(C)c2)n1)C(=O)OCC | . | - | . | - | .
O=S(=O)(Nc1nccs1)c1ccc(NCc2cc(Br)cc(Br)c2O)cc1 | - | -90 | - | . | -
Cc1ccnc(NS(=O)(=O)c2ccc(NC(=O)c3snnc3C)cc2)n1 | - | - | - | - | -
COC(=O)C1=C(C)N(Cc2ccc(OC)cc2)C(=O)C1 | ? | - | ? | - | -
CN1CCc2nc(NC(=O)c3cccc(S(=O)(=O)N4CCc5ccccc54)c3)sc2C1 | ? | - | - | - | -
COc1ccc(-c2nc3ccccc3[nH]2)cc1 | 7.9µM | - | 8.9µM | - | -
COC(=O)CSc1nnc(CNc2nc(-c3ccccc3)cs2)n1C | - | ? | - | - | -
CCOc1ccc(NC(=O)n2ncc3c(C)cccc32)cc1 | 0.447µM | - | 1.12µM | - | .
Cc1cccc(CS(=O)(=O)c2ncc(Cl)c(C(=O)NCc3ccccc3)n2)c1 | 5.6µM | - | 3.2µM | . | .
Cn1c(CNc2nc3ccccc3n2C)nc2ccccc21 | - | - | - | - | -
O=C(CNC(=O)c1ccc(F)cc1)c1ccc(Cl)cc1 | - | - | - | - | -
COc1ccc(N2C(=O)CC(Sc3n[nH]c(-c4ccccc4)n3)C2=O)cc1 (stereo not drawn) | 11µM | - | - | - | -
CC(C)C1NC(=S)N(C2CCCCC2)C1=O (stereo not drawn) | 6.3µM | - | ? | - | -
CCCCN1CNC(=S)N(c2ccc(C(=O)OCC)cc2)C1 | ? | - | - | - | -
CC(=O)c1cccc(NC(=O)CC2S/C(=N/N=C/c3cccs3)NC2=O)c1 (stereo not drawn) | ? | - | - | - | -
NC(=O)c1cc(N2C(=O)C=CC2=O)ccc1Cl | 7.1µM | - | 7.1µM | - | -
CCc1nn(CC(=O)NCc2cccnc2)c(=O)c2cc3occc3n12 | - | - | - | - | .
Cc1nc(-c2ccccc2)sc1C(=O)O | - | - | - | - | -
CCN(CC(=O)Nc1ccccc1OC)Cc1csc(CC(=O)Nc2ccc(C)cc2)n1 | . | - | . | - | .
CC1CN(C(=O)c2cc(F)c(F)cc2Cl)CC(C)O1 (stereo not drawn) | . | - | . | - | .
CCOC(=O)c1ccc(NC(=S)N2CCSC2c2ccc(OC)cc2)cc1 (stereo not drawn) | ? | - | ? | - | -
COc1ccc(NC(=O)C(C)N2C(=O)C3CC=C(Cl)CC3C2=O)cc1 (stereo not drawn) | - | - | - | - | .
Cc1ccc(C(O)(COC(=O)C(C)C)COC(=O)C(C)C)c(O)c1 | - | - | 32µM | - | -
SMILES | RORgamma inh | Six1-Eya2 inh | VP16 counter | CtBP-E1A inh | PKM2 activator
CC(=O)Nc1ccc(NC(=O)C(C)Sc2n[nH]c(-c3ccc(C)cc3)n2)cc1 (stereo not drawn) | . | - | . | - | .
Oc1[nH]c2ccccc2c1N=NC(=S)NCC1CCCO1 (stereo not drawn) | - | - | - | - | -
CCOc1ccc(Nc2cc(C)nc(-n3nc(C)cc3C)n2)cc1 | 0.16µM | -68 | 0.89µM | -79 | -
Cc1cc(N/N=C/c2ccccc2F)nc(NCc2ccccc2)n1 | - | - | - | - | -
CCC(C)NC(=O)CN(C1CCCCC1)S(=O)(=O)c1ccc(F)cc1 (stereo not drawn) | - | - | - | - | -
Fc1ccc(-c2cn3ccccc3n2)cc1 | ? | - | ? | . | -[11.5 µM]
CCCCCCCCCCOc1cc(OCCCCCCCCCC)cc(N(CC(=O)O)CC(=O)O)c1 | - | . | - | . | .
COc1ccc(/C=C/C(=O)Nc2ccccc2)cc1OC | - | - | - | - | -
CC(=O)Nc1ccc(-c2cc(C(=O)O)c3ccccc3n2)cc1 | 10µM | - | ? | - | -
COc1cc(NCCCCCCCN)c2ncccc2c1 | 1.6µM | - | ? | ? | -
O=C(NNS(=O)(=O)c1ccc(F)cc1)c1cnn(-c2ccccc2)c1C(F)(F)F | ? | - | 12.6µM | . | -
COc1ccc(-c2noc(CCC(=O)NCc3cccnc3)n2)cc1 | - | - | - | - | -
